Here are results for 66 molecules from the supplement of paper PMC8540655.

A number with no mark means an inactive call.

The test concerns Aedes aegypti larvae. Description: larval motility relative to same well at 0 h (fraction); higher = more motile (less active compound), active = 0.4 or less. As to conditions: 10 µM. The method, boiled down: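 Aedes aegypti larvae, hatched in pond salt solution with yeast at 25 °C and collected after 18–24 h, were dispensed at about 10 per well (100 µL) in 96-well plates. Compounds were tested at 10 µM, 1% v/v DMSO, with solvent and larvicide control wells on each plate. INVAPP movies (200 frames, 100 ms intervals) were recorded at 0, 2 and 24 h. Relative motility is each well's score divided by its 0 h score, median of three independent larval batches.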

As for `C[C@H]1[C@@H](c2cccc(C(F)(F)F)c2)OC(=O)N1C(=O)NCc1cncc2ccccc12`, the larval motility is, setting by setting: (2 h) 0.716; (24 h) 0.359 (active).
The corresponding values for `CCCCC(CC)CNC(=N)NC(=N)NCCCCCCNC(=N)NC(=N)NCC(CC)CCCC` (configuration not stated) are 0.646 and 1.07.
Turning to `O=C(Nc1cccc(C2=NCCN2)c1)c1ccc(-c2ccc(C(=O)Nc3cccc(C4=NCCN4)c3)cc2)cc1`, the larval motility runs as follows: (2 h) 0.648; (24 h) 0.961.
Consider `N=c1n(CCN2CCCCC2)c2ccccc2n1CC(O)COc1ccc(Cl)cc1Cl` (configuration not stated), for which the larval motility is, setting by setting: (2 h) 1.02; (24 h) 0.502.
The corresponding values for `c1cnc(NCc2ccc(CNc3ncccn3)cc2)nc1` are 1.23 and 0.598.
Take `Cc1onc(-c2ccccc2)c1-c1ccc(S(N)(=O)=O)cc1`: the larval motility was 0.513 (2 h) and 0.435 (24 h).
In the case of `CC(C)Oc1ccc(-c2nc(-c3cccc4c3CC[C@@H]4NCCO)no2)cc1C#N`, the larval motility (2 h) was 1.2 and the larval motility (24 h) is 1.25.
With `CCc1cc(Nc2cc(=O)n(CCN3CCN(C(=O)c4ccccc4)CC3)c(=O)[nH]2)ccc1C`, the larval motility (2 h) was 1.11 and the larval motility (24 h) is 1.07.
Take `CC(=N)N1CC[C@H](SC2=C(C(=O)O)N3C(=O)[C@@H]([C@@H](C)O)[C@H]3C2)C1`: the larval motility (2 h) is 1.05 and the larval motility (24 h) is 0.809.
Take `C=C(C)n1c(=O)n(Cc2ccccc2C)c2ccccc21`: the larval motility reads like this: (2 h) 1.39; (24 h) 0.851.
The like results for `CCC(C)NCC(O)Cn1c2ccc(Cl)cc2c2cc(Cl)ccc21` (configuration not stated) were, in that order, 0.799 and 1.
For the molecule `O=c1[nH]c(=O)n(Cc2cccc(Oc3ccccc3)c2)cc1Nc1ccccc1`, the larval motility reads like this: (2 h) 0.698; (24 h) 0.791.
With `CC(C)(C)c1ccc(C(=O)NC(=O)N2CCCc3ccccc32)cc1`, the larval motility runs as follows: (2 h) 0.973; (24 h) 0.629.
The corresponding values for `COc1cc(C(C(=O)NC2CCCCC2)N(C(=O)Cc2c[nH]c3ccccc23)c2ccc(C(C)C)cc2)cc(OC)c1OC` (configuration not stated) are 1.42 and 1.32.
The corresponding values for `Nc1ccc2oc(=O)ccc2c1I` are 0.518 and 0.509.
The corresponding values for `Cc1onc(-c2ccccc2Cl)c1C(=O)N[C@@H]1C(=O)N2[C@@H]1SC(C)(C)[C@@H]2C(=O)O` are 1.22 and 1.24.
With `OB1OCc2cc(Cl)ccc21`, the larval motility was 0.664 (2 h) and 1.04 (24 h).
Consider `CCCCOC(=O)Nc1cc2nc(C3CCCCC3)[nH]c2cc1N(CC)CC`, for which the larval motility (2 h) is 0.544 and the larval motility (24 h) is 0.594.
As to `O=C(CCc1ccc2c(c1)OCO2)NCc1ccc(-c2ccccc2F)cc1`, the larval motility is 0.778 (2 h) and 0.677 (24 h).
The like results for `CC[C@@]1(O)C(=O)OCc2c1cc1n(c2=O)Cc2cc3c(CN(C)C)c(O)ccc3nc2-1` were, in that order, 0.831 and 0.876.
The like results for `CCCc1ccc(-c2cc3cn([C@H]4C[C@H](O)[C@@H](CO)O4)c(=O)nc3o2)cc1` were, in that order, 0.729 and 0.902.
Regarding `O=C1c2cccc3cccc(c23)C(=O)N1CC1CO1` (configuration not stated), the larval motility by setting is: (2 h) 0.906; (24 h) 0.936.
For the molecule `COC(=O)Nc1nc2c(C)cccc2[nH]1`, the larval motility is, setting by setting: (2 h) 0.678; (24 h) 0.778.
The corresponding values for `COCCn1cnc2c(=O)[nH]c(Nc3ccccc3)nc21` are 0.921 and 0.552.
The like results for `CCOC(=O)N1CCN(c2ccc(Cl)cc2)CC1` were, in that order, 1.05 and 1.36.
In the case of `CC(C)(C)OC(=O)NCc1ccc(C(=O)N[C@H]2CCOC2=O)cc1`, the larval motility reads like this: (2 h) 0.701; (24 h) 0.769.
The like results for `CC[C@@H](CO)NCCN[C@@H](CC)CO` were, in that order, 0.527 and 0.604.
The like results for `NC(=O)C(c1ccccc1)(c1ccccc1)[C@H]1CCCN(CCc2ccc3c(c2)CCO3)C1` were, in that order, 0.612 and 0.78.
With `O=C(O)c1cc(-c2ccccc2)nc2ccccc12`, the larval motility was 0.53 (2 h) and 0.971 (24 h).
As for `CC[C@H](CO)Nc1nc(NCc2ccccc2)c2ncn(C(C)C)c2n1`, the larval motility is, setting by setting: (2 h) 0.799; (24 h) 0.755.
With `COc1ccc(C2=CC(c3c(F)cccc3Cl)n3ncnc3N2)cc1` (configuration not stated), the larval motility is 0.637 (2 h) and 0.619 (24 h).
The corresponding values for `CN(C)CC(=O)Nc1ccc2[nH]c(=O)c3ccccc3c2c1` are 0.338 (active) and 0.463.
For the molecule `O=C(NO)C1(CS(=O)(=O)c2ccc(Oc3ccc(Cl)cc3)cc2)CCOCC1`, the larval motility reads like this: (2 h) 0.471; (24 h) 1.04.
The corresponding values for `NS(=O)(=O)c1ccc(NC(=O)NC(c2ccccc2)c2ccccc2)cc1` are 0.491 and 0.689.
With `Cc1cc(C)n(O)c(=O)c1`, the larval motility runs as follows: (2 h) 0.846; (24 h) 0.863.
The like results for `CCCNc1ccc(S(=O)(=O)Nc2cc(C)on2)cc1` were, in that order, 0.414 and 0.825.
The corresponding values for `O=C(NCc1ccc(F)cc1)c1c(O)c2ncccc2[nH]c1=O` are 0.718 and 0.908.
As for `Cn1cc(NC(=O)c2cc(NC(=O)c3ccc(/C=C/c4cnc5ccccc5c4)cc3)cn2C)cc1C(=O)NCCN1CCOCC1`, the larval motility by setting is: (2 h) 1.3; (24 h) 0.773.
The corresponding values for `C[C@H](NC(=O)C(=O)Nc1ccccc1C(C)(C)C)C(=O)N[C@@H](CC(=O)O)C(=O)COc1c(F)c(F)cc(F)c1F` are 0.777 and 1.23.
With `CC(=O)N1CCN(c2ccc(OCC3COC(Cn4ccnc4)(c4ccc(Cl)cc4Cl)O3)cc2)CC1` (configuration not stated), the larval motility (2 h) is 0.527 and the larval motility (24 h) was 1.14.
The like results for `CC(C)(C)NC(=O)[C@@H]1CN(Cc2cnc3occc3c2)CCN1C[C@@H](O)C[C@@H](Cc1ccccc1)C(=O)N[C@H]1c2ccccc2C[C@H]1O` were, in that order, 0.857 and 0.932.
For `CCCCSc1nc(N)c2[nH]c(=O)c(=O)n(Cc3ccccc3)c2n1`, the larval motility (2 h) was 0.896 and the larval motility (24 h) is 1.51.
The like results for `CCc1cc(O)c(Oc2cccnc2N)cc1F` were, in that order, 1.72 and 1.42.
The like results for `COc1ccc2c(c1)cc(CNC(=O)c1cc3ccccc3o1)n2CC(=O)O` were, in that order, 0.674 and 0.871.
The corresponding values for `CCc1cc(CCCOc2c(C)cc(-c3noc(C(F)(F)F)n3)cc2C)on1` are 0.695 and 0.658.
Take `O=C1NC(=O)C(Br)=C1Br`: the larval motility by setting is: (2 h) 0.672; (24 h) 0.484.
As to `O=C(Nc1ccc(-c2ccccc2)cc1)C1=C(O)C(Cc2ccccc2)OC1=O` (configuration not stated), the larval motility is, setting by setting: (2 h) 0.886; (24 h) 0.946.
The corresponding values for `Cc1ccn2c(C(=O)NCc3ccccc3)c(C)nc2c1` are 1.47 and 2.35.
The like results for `COc1ccc(-n2cnc3cc(NCc4ccco4)ccc32)cc1` were, in that order, 0.835 and 1.63.
The like results for `O=C(O)[C@H]1C2CCC(CC2)[C@@H]1Nc1nc(-c2c[nH]c3ncc(F)cc23)ncc1F` were, in that order, 0.877 and 1.17.
Take `CC[C@H](NC(=O)[C@H](C)NC)C(=O)N1C[C@@H](O)C[C@H]1Cc1c(-c2[nH]c3cc(F)ccc3c2C[C@@H]2C[C@H](O)CN2C(=O)[C@H](CC)NC(=O)[C@H](C)NC)[nH]c2cc(F)ccc12`: the larval motility (2 h) is 0.407 and the larval motility (24 h) was 0.89.
On to `O=C(N[C@H](Cc1cccc2ccccc12)C(=O)NCCc1c[nH]cn1)C1Cc2ccccc2C1`, for which the larval motility (2 h) was 0.819 and the larval motility (24 h) was 0.952.
In the case of `Cc1ccc(NC(=O)c2ccc(CN3CCN(C)CC3)cc2)cc1Nc1nccc(-c2cccnc2)n1`, the larval motility was 0.64 (2 h) and 0.702 (24 h).
The like results for `CCC[C@H](NC(=O)[C@@H]1[C@H]2CCC[C@H]2CN1C(=O)[C@@H](NC(=O)[C@@H](NC(=O)c1cnccn1)C1CCCCC1)C(C)(C)C)C(=O)C(=O)NC1CC1` were, in that order, 0.881 and 0.577.
Regarding `O=C(O)c1ccccc1Sc1ncnc2sc3c(c12)CCC3`, the larval motility runs as follows: (2 h) 0.968; (24 h) 0.722.
The corresponding values for `NC1C2CC3CC(C2)CC1C3` (configuration not stated) are 0.973 and 1.31.
For the molecule `O=[N+]([O-])c1cn2c(n1)OC[C@@H](OCc1ccc(OC(F)(F)F)cc1)C2`, the larval motility is 1.12 (2 h) and 1.3 (24 h).
In the case of `COc1ccc(C2CNC(=O)C2)cc1OC1CCCC1` (configuration not stated), the larval motility (2 h) was 0.834 and the larval motility (24 h) is 0.959.
The like results for `N#Cc1cc([N+](=O)[O-])ccc1Oc1ccccc1Cl` were, in that order, 1.05 and 1.15.
For the molecule `COc1ccc(CNC(=O)C(NS(=O)(=O)c2ccc3nc(C)sc3c2)C(C)C)cc1` (configuration not stated), the larval motility by setting is: (2 h) 0.329 (active); (24 h) 0.365 (active).
In the case of `Cc1nc2ccc(Oc3ccccc3)cc2c2c1CCN2CCc1ccccc1`, the larval motility reads like this: (2 h) 0.607; (24 h) 0.774.
The like results for `OB1OCc2c1ccc(Cl)c2F` were, in that order, 0.987 and 1.19.
The corresponding values for `CCc1nc2ccc(Cl)cn2c1C(=O)NCc1ccc(N2CCC(c3ccc(OC(F)(F)F)cc3)CC2)cc1` are 0.959 and 0.891.
As to `Fc1ccc(-n2cc(Cn3c(-c4cccc(F)c4)nc4ccccc43)nn2)cc1`, the larval motility (2 h) was 0.761 and the larval motility (24 h) is 0.415.
For the molecule `O=C(Nc1nnc(-c2ccccc2)o1)c1ccc(F)cc1`, the larval motility was 0.832 (2 h) and 0.868 (24 h).
Consider `CN(C)CCCNC(=O)c1ccc(-c2cc(O)c3ncccc3c2)cc1`, for which the larval motility reads like this: (2 h) 0.79; (24 h) 0.683.
